Results on three molecules are retold here after PubChem BioAssay.

Test [1] can be described thus: growth inhibition of DIPG glioma cells, dose response, cell-based, SU-DIPG-XVII, MIPE5.0, CellTiter-Glo, qHTS (AID 1347060; cut-off not given, nearly all actives have AC50 up to about 26 µM;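 as to AC50: cells exposed to compound for 48 hours before viability readout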). The settings on record: SU-DIPG-XVII viability, CellTiter-Glo ATP luminescence. On the technique in general: In ATP-based viability assays light output follows the ATP content of the culture.
A short description of test [2]: growth inhibition of DIPG glioma cells, dose response, cell-based, SU-DIPG-XIII, MIPE5.0, CellTiter-Glo, qHTS (AID 1347064; cut-off not given, nearly all actives have AC50 up to about 23 µM;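 as to AC50: cells exposed to compound for 48 hours before the viability read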). The settings on record: SU-DIPG-XIII viability, CellTiter-Glo ATP luminescence.
Test [3] can be described thus: viability loss in pontine glioma line – cell-based, SU-DIPG-XXV, MIPE5.0, CellTiter-Glo, qHTS, dose response (AID 1347065; cut-off not given, nearly all actives have AC50 up to about 26 µM;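 also: cells exposed to compound for 48 hours before ATP readout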). The settings on record: CellTiter-Glo ATP luminescence.
Test [4] in a line: SU-DIPG-VI glioma cell viability, MIPE4.0 library, CellTiter-Glo luminescence, qHTS (AID 1347066; cut-off not given, nearly all actives have AC50 up to about 30 µM;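 also: cells exposed to compound for 48 hours before readout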). The settings on record: CellTiter-Glo ATP luminescence.
Test [5] can be described thus: JHH-DIPG-1 glioma cell viability, MIPE5.0 library, CellTiter-Glo luminescence, qHTS (AID 1347067; cut-off not given, nearly all actives have AC50 up to about 26 µM;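 also: cells exposed to compound for 48 hours before readout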). The conditions noted are these: JHH-DIPG-1 glioma viability, CellTiter-Glo ATP luminescence.
The nature of test [6]: SU-DIPG-XXV glioma cell viability, MIPE5.0 library, qHTS (AID 1347068; cut-off not given, nearly all actives have IC50 up to about 30 µM). On the technique in general: In qHTS, concentration-response curves come from the screen itself.
Test [7] can be described thus: sensitizers of A549 cells to miR-34 induction, primary screen, imaging, A549 dox-inducible miR-34, nuclei and caspase counts (AID 1347080;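 active = compounds whose cell count with miR-34 switched on is under 0.7 times the count with it off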). The settings on record: A549 miR-34 inducible, Hoechst nuclei count, 48 h.
Test [8] in a line: survival rescue of mitochondrial mutant cells in low glucose, primary screen, MELAS cybrids, Rieske KO mouse fibroblasts, CellTiter-Glo (AID 1508586;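 active = mean z-score across replicates of 1.96 or higher in either the MELAS or the Rieske mutant cell line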;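 also: z relative to plate mean and SD of compound and empty wells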).
Test [9] is described as follows: ovarian cancer cell viability with rucaparib, profiling panel, oncology-focused library, rucaparib conditional (AID 1508598). The conditions noted are these: patient-derived ovarian cancer cells, CellTiter-Glo viability, 144 h, stronger effect = lower value.

Results filed as inconclusive are left out. Activity calls are given as the source filed them.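 The calls were made as follows, unless noted: active = normalized viability below 100% at a tested concentration; inactive = the rest.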

As a reminder, the viability is a read-out of living cells in per cent, often relative to untreated cells. With `Cc1ccc2c(=O)c3cccc(CC(=O)O)c3oc2c1C`, the result in [1], in test [2], in test [3], in test [4], in test [5] and in test [6] was inactive. In addition, the fold change in [7] (stronger effect = lower value, cell number ratio, induced over uninduced) is 0.947 (inactive); in [7] (measured here: relative caspase fold change +Dox/-Dox), 1.03. Besides, the cell count was determined as 6780 in test [7] (measured here: total cells with miR-34 induction, stronger effect = lower value) and 7150 in test [7] (measured here: total cells without miR-34 induction). In addition, the z-score in test [8] (MELAS cybrid survival, CellTiter-Glo 48 h, stronger effect = higher value) was -0.329 (inactive); in test [8] (Rieske KO mouse fibroblast survival, CellTiter-Glo 72 h) it was 0.338. Moreover, the viability in [9] (at 0.000305 µM, OCI-C5x cells, with rucaparib 10 µM, 100% = cells with rucaparib alone) was 94.7% (active); in test [9] (at 0.000305 µM, OCI-C5x cells, without rucaparib) it was 116% (inactive); in test [9] (at 0.000305 µM, OCI-P5x cells, with rucaparib 20 µM, 100% = cells with rucaparib alone), 97% (active); in test [9] (at 0.000305 µM, OCI-P5x cells, without rucaparib) it was 97.7% (active); in test [9] (at 0.00122 µM, OCI-C5x cells, with rucaparib 10 µM, 100% = cells with rucaparib alone), 105% (inactive); in test [9] (at 0.00122 µM, OCI-C5x cells, without rucaparib) it was 110% (inactive). Besides, the viability was 102% (inactive) in [9] (at 0.00122 µM, OCI-P5x cells, with rucaparib 20 µM, 100% = cells with rucaparib alone); 101% (inactive) in test [9] (at 0.00122 µM, OCI-P5x cells, without rucaparib); 108% (inactive) in [9] (at 0.00488 µM, OCI-C5x cells, with rucaparib 10 µM, 100% = cells with rucaparib alone); 116% (inactive) in test [9] (at 0.00488 µM, OCI-C5x cells, without rucaparib); 105% (inactive) in test [9] (at 0.00488 µM, OCI-P5x cells, with rucaparib 20 µM, 100% = cells with rucaparib alone); 103% (inactive) in test [9] (at 0.00488 µM, OCI-P5x cells, without rucaparib). In addition, the viability in test [9] (at 0.0195 µM, OCI-C5x cells, with rucaparib 10 µM, 100% = cells with rucaparib alone) was 113% (inactive); in [9] (at 0.0195 µM, OCI-C5x cells, without rucaparib), 116% (inactive); in test [9] (at 0.0195 µM, OCI-P5x cells, with rucaparib 20 µM, 100% = cells with rucaparib alone) it was 107% (inactive); in [9] (at 0.0195 µM, OCI-P5x cells, without rucaparib), 111% (inactive); in [9] (at 0.0781 µM, OCI-C5x cells, with rucaparib 10 µM, 100% = cells with rucaparib alone), 115% (inactive); in test [9] (at 0.0781 µM, OCI-C5x cells, without rucaparib) it was 114% (inactive). The viability in test [9] (at 0.0781 µM, OCI-P5x cells, with rucaparib 20 µM, 100% = cells with rucaparib alone) was 110% (inactive); in test [9] (at 0.0781 µM, OCI-P5x cells, without rucaparib), 113% (inactive); in test [9] (at 0.313 µM, OCI-C5x cells, with rucaparib 10 µM, 100% = cells with rucaparib alone), 116% (inactive); in test [9] (at 0.313 µM, OCI-C5x cells, without rucaparib), 115% (inactive); in test [9] (at 0.313 µM, OCI-P5x cells, with rucaparib 20 µM, 100% = cells with rucaparib alone), 68.4% (active); in test [9] (at 0.313 µM, OCI-P5x cells, without rucaparib), 19.4% (active). In addition, the viability is 118% (inactive) in [9] (at 1.25 µM, OCI-C5x cells, with rucaparib 10 µM, 100% = cells with rucaparib alone); 127% (inactive) in test [9] (at 1.25 µM, OCI-C5x cells, without rucaparib); 104% (inactive) in [9] (at 1.25 µM, OCI-P5x cells, with rucaparib 20 µM, 100% = cells with rucaparib alone); 112% (inactive) in test [9] (at 1.25 µM, OCI-P5x cells, without rucaparib); 103% (inactive) in [9] (at 5 µM, OCI-C5x cells, with rucaparib 10 µM, 100% = cells with rucaparib alone); 123% (inactive) in test [9] (at 5 µM, OCI-C5x cells, without rucaparib). The viability in [9] (at 5 µM, OCI-P5x cells, with rucaparib 20 µM, 100% = cells with rucaparib alone) is 104% (inactive); in test [9] (at 5 µM, OCI-P5x cells, without rucaparib) it was 122% (inactive).

By AC50 is commonly meant the concentration giving half of the maximal activity seen. Turning to `O=C(c1ccc(Nc2nc(C3CC3)cn3c(-c4cn[nH]c4)cnc23)c(F)c1)N1CCOCC1`, the AC50 in test [1] was 5.25 µM (active); in test [2], 5.9 µM (active); in test [3], 3.72 µM (active); in test [5], 2.63 µM (active).

In the case of `O=C(C[C@@H]1C/C=C\CCC(=O)O[C@H](c2ccccc2)CNC1=O)NCc1ccc(Cl)cc1`, the outcome in test [1], in [2], in test [3], in [4], in test [5] and in test [6] was inactive.
